Records with an inconclusive call do not appear. The source made the active and inactive calls. Calls follow the shape of the dose curve; as a rule, active = well fitted cell-killing curve with a large enough effect in the repeat runs; inconclusive = weak or mixed curves, or effect the other way; inactive = flat fitted curve, though single readings scatter.
% is scaled to controls: 0 for no effect and ±100 for the full control effect.

The nature of this assay: qHTS RealTime-Glo MT Cell Viability Assay in HepG2 cells - 40 hour (AID 1224870). Also: nearly all actives have a fitted effect of over 50% in size. The settings on record: RealTime-Glo luminescence; series mostly up to 76.8 µM. An excerpt:
National Center for Advancing Translational Sciences [NCATS]
NIH Chemical Genomics Center [NCGC]
U.S. Environmental Protection Agency [EPA]
National Institutes of Environmental Health Sciences [NIEHS]
National Toxicology Program [NTP]
U.S. Food and Drug Administration [FDA]
Measure of cell viability is critical in the cell-base assay. Analysis of cell viability is necessary for the characterization of cell responses to cytotoxic drugs and environmental stress. A RealTime-Glo MT Cell Viability Assay to monitor cell viability in real time of continues cell culture during 40 hours of compound treatment was used to screen Tox21 10K library compounds in HepG2 cells. The RealTime-Glo MT Cell Viability Assay is a nonlytic, homogeneous, bioluminescent method to measure cell viability in real time using a simple, plate-based method. The assay involves adding NanoLuc luciferase and a cell-permeant prosubstrate to cells in culture. Viable cells reduce the proprietary prosubstrate to generate a substrate for NanoLuc luciferase. This substrate diffuses from cells into the surrounding culture medium, where it is rapidly used by the NanoLuc Enzyme to produce a luminescent signal. The signal correlates with the number of viable cells, making the assay well suited for cytotoxicity studies.
Tox21 Assay Protocol Summary:
The mixture of HepG2 cell suspension and reagents were dispensed at 600cells/6 ul/well in 1536-well tissue culture treated black solid bottom plates using a Multidrop dispenser. After the assay plates were incubated at a 37 C/5% CO2 incubator for 5 hours, 23 nL of compounds dissolved in DMSO, positive and negative controls was transferred to the assay plate by a pintool work station. The plates were incubated at 37 C for 40 hours. The luminescence intensity were measured at 0h, 8h, 16h, 24h, 32h and 40h time points using ViewLux plate reader during compound treatment.
In general terms: qHTS replaces the single test concentration by a dilution series.
Take `CC1=C(O)C(=O)CO1`: the call was inactive. `CC(=O)SC[C@@H](C)C(=O)N1CCC[C@H]1C(=O)N[C@@H](Cc1ccccc1)C(=O)O`: the call was inactive. For `C/C=C(\C)C=O`, the outcome was inactive. As to `CC(CN1CC(=O)NC(=O)C1)N1CC(=O)NC(=O)C1` (stereo not given), the compound was classed as inactive. Turning to `O=C(O)/C=C(\CC(=O)O)C(=O)O`, the compound was called inactive. On the same count and under the same terms, the same measure for `C[n+]1ccccc1/C=N/O`: “inactive”; for `CC(C)C(C)C`: “inactive”. Turning to `CC(O)CCCCn1c(=O)c2c(ncn2C)n(C)c1=O` (stereo not given), the compound was called inactive. Still for that read-out and setting: the result for `CCCCC(O)/C=C(C)/C=C/C=C/C(=O)N1CCCC1=O` (stereo not given) reads “inactive”; that for `CC(=O)/C=C/C=C1/C2CCC(C2)C1(C)C` (stereo not given), “inactive”. With `COC(=O)c1ccc(NC(C)=O)cc1OC`, the call was inactive. As to `C=CCn1cc[n+](C)c1`, the compound was classed as inactive. On the same count and under the same terms, the result for `C=CC(=O)OCC[N+](C)(C)C` reads “inactive”; that for `BrCCOc1ccccc1`, “inactive”; that for `CNC(C)=O`, “inactive”. The same measure, in the same setting: the result for `CO/N=C(\C(=O)O)c1csc(NC(=O)CCl)n1` reads “inactive”; that for `CCCCCCC(=O)c1ccccc1`, “inactive”. The same measure, in the same setting: the same measure for `NNC(=O)OCc1ccccc1`: “inactive”; for `C/C(=N\O)c1ccc(OCC(=O)N2CCCCC2)cc1`: “inactive”.

Regarding `CCOCCOCCOC(C)=O`, the compound was classed as inactive. Consider `O=C(O)P(=O)(O)O`, for which the compound was classed as inactive. On the same count and under the same terms, the same measure for `C=C(C)C(=O)OCCOC1CC2CC1C1C=CCC21` (stereo not given): “inactive”; for `C[Si](C)(C)O[Si](O)(O)O`: “inactive”.

With `CN(C)CCCN(C)C`, the activity change, negative = cytotoxic is 1.14% [at 6.97 µM] (inactive).

Take `CCCCOCCCC`: the outcome was inactive.

On to `CC(C)(C)C(=O)CC(=O)C(C)(C)C`, for which the outcome was inactive.

As to `CC(C)(C)OC(=O)c1ccccc1C(=O)O`, the result was inactive. Take `CC(C)(C)C(=O)CCc1ccc(Cl)cc1`: the compound was classed as inactive.

For the compound `CNC(=O)c1c(I)c(NC(C)=O)c(I)c(C(=O)O)c1I`, the compound was called inactive. `CC(=O)O[C@@H]1CC2C3CCc4cc(OC(=O)c5ccccc5)ccc4C3CCC2(C)[C@H]1OC(C)=O` (stereo not given in full): the result was inactive. For the compound `Cc1ccc(O)c(C(=O)c2ccccc2)c1`, the compound was called inactive. In the case of `O=C(CCBr)N1CCN(C(=O)CCBr)CC1`, the compound was classed as inactive. Regarding `Cc1ccc(Br)cc1`, the result was inactive. Regarding `Cc1cccc(N)n1`, the outcome was inactive. Consider `CCCc1ncc(C(=O)O)s1`, for which the call was inactive. Turning to `CC(C)OC(=O)C(C(=O)OC(C)C)=C1SC=CS1`, the result was inactive. As for `COCCCOc1cc(C[C@@H](C[C@H](N)[C@@H](O)C[C@H](C(=O)NCC(C)(C)C(N)=O)C(C)C)C(C)C)ccc1OC`, the result was inactive. `COc1cc2nc(N3CCN(C(=O)C4CCCO4)CC3)nc(N)c2cc1OC` (stereo not given): the compound was classed as inactive. On the same count and under the same terms, the result for `COc1cc(S(N)(=O)=O)cc(C(=O)O)c1OC` reads “inactive”; that for `CN(C)CCc1c[nH]c2ccc(CS(=O)(=O)N3CCCC3)cc12`, “inactive”.

(Values after PubChem BioAssay (Tox21).)
